Reference: PubChem BioAssay (Tox21)
Values joined by “and” are separate entries in the source; they are usually repeats but may differ in a detail not shown here. Equal values may be shown once. Inconclusive results are not listed. Values without a mark were called inactive. Active and inactive are the calls of the source. The call rests on the fitted dose curve.

experiment: qHTS assay for small molecules that induce genotoxicity in human embryonic kidney cells expressing luciferase-tagged ATAD5 - cell viability (AID 651634); conditions: HEK293T ATAD5-luc cells viability, CellTiter-Fluor, 15.5 h; series mostly up to 83.3 µM; activity, negative = cytotoxicity: at the top concentration; further: nearly all actives have a fitted effect of over 25% in size
Text: National Center for Advancing Translational Sciences [NCATS]
NIH Chemical Genomics Center [NCGC]
U.S. Environmental Protection Agency [EPA]
National Institutes of Environmental Health Sciences [NIEHS]
National Toxicology Program [NTP]
U.S. Food and Drug Administration [FDA]
Enhanced Level of Genome Instability Gene 1 (ELG1; human ATAD5) protein levels increase in response to various types of DNA damage. Using a luciferase reporter-gene tagged with ElG1, a cell-based assay [developed by Kyungjae Myung, NHGRI, NIH] was used to measure the induction of ATAD5 in human embryonic kidney cells (HEK293T). So, increase in luciferase activity can be used to identify the compounds that cause genetic stress. In addition to genotoxicity, these cells were also used to test for cytotoxicity by measuring the protease activity within live cells.
Tox21 Assay Protocol Summary:
For cytotoxicity screening, 2,000 cells in 5 uL/well were dispensed into white, solid-bottom 1536-well plates using a Multidrop Combi (Thermo Scientific) dispenser. Following transfer of 23 nL compound or DMSO vehicle by a pin tool, the plates were incubated 15.5 hr at 37C and 5% CO2. 1 ul CellTiter-Fluor reagent (Promega, Madison, WI) was then added to each plate and following 30 min incubation at 37C, fluorescence intensity was quantified on a ViewLux CCD-based plate reader.
On the % scale 0 is the no-effect control and ±100 the full control effect; potency means the concentration at half of the fitted maximal effect.

| SMILES | activity, negative = cytotoxicity | Potency |
| --- | --- | --- |
| CCCCCCCCCCCCCOP(=O)(O)O | 9.16% | – |
| CSc1c(Cl)c(Cl)c(Cl)c(Cl)c1Cl | -11.5% | – |
| Clc1ccccc1CN1CCc2sccc2C1 | -9.48% | – |
| O=C(O)CC(=O)O | -1.07% | – |
| CCN(CC)CCCN(c1ccccc1)C1Cc2ccccc2C1 | – | 23.7 µM (active) |
| Cc1oc(-c2ccccc2)nc1CCOc1ccc(C[C@H](Nc2ccccc2C(=O)c2ccccc2)C(=O)O)cc1 | – | 54.5 µM (active) |
| Nc1ncnc2c1ncn2[C@@H]1O[C@H](COP(=O)(O)O)[C@@H](O)[C@H]1O | 6.52% | – |
| COc1ccccc1OCCNCC(O)COc1cccc2[nH]c3ccccc3c12 (stereo not given) | 19.5% | – |
| CN(C)CCCN1c2ccccc2CCc2ccccc21 | – | inactive |
| N#CSCSc1nc2ccccc2s1 | -14.3% | – |
| CCO[Si](CCCSSSSCCC[Si](OCC)(OCC)OCC)(OCC)OCC | -15.6% | – |
| O=C(O)CCCCCCC(=O)O | -2.85% [at 95.3 µM] | – |
| CCc1cccc(C)c1 | 17.6% [at 95.3 µM] | – |
| CCCCCCCCCCCCCC[n+]1ccccc1 | -24.3% | – |
| Brc1ccccc1-c1ccccc1 | 18.4% | – |
| S=P(N1CC1)(N1CC1)N1CC1 | – | inactive |
| CSc1ccc2c(c1)N(CCC1CCCCN1C)c1ccccc1S2 (stereo not given) | – | 29.8 µM (active) and 68.3 µM (active) |
| CCN1CCN(c2cc(-c3ccc(F)cc3)c3c(n2)CCCCCC3)CC1 | 22.8% | – |
| Cc1cc(Nc2ccc(O)cc2)ccc1N | – | 27.2 µM (active) |
| CCCCCCCC/C=C/CCCOC(C)=O | 10.7% | – |

| SMILES | activity, negative = cytotoxicity | Potency |
| --- | --- | --- |
| CC(C)(C)C1=CC(=O)C=C(C(C)(C)C)C1=O | – | 30.6 µM (active) |
| CCCCCCCCCCCC(=O)N(CC)CC | 14.6% | – |
| CCC(C)(C)c1cc(O)c(C(C)(C)CC)cc1O | – | 48.6 µM (active) |
| O=C1OC(=O)c2cccc3cccc1c23 | 4.54% [at 95.3 µM] | – |
| O=S(=O)(O)CCCN1CCOCC1 | 7.33% | – |
| C/C=C/C(=O)Oc1c(CCCCCC(C)C)cc([N+](=O)[O-])cc1[N+](=O)[O-] | – | 19.3 µM (active) |
| CCCCCCCCCCCCCCNCCO | 38.4% | – |
| CC(C)OC(=O)c1cc(C(=O)OC(C)C)cc([N+](=O)[O-])c1 | 33.3% [at 95.3 µM] | – |
| CNC(=O)c1cc(Oc2ccc(NC(=O)Nc3ccc(Cl)c(C(F)(F)F)c3)cc2)ccn1 | – | 16.8 µM (active) |
| Cn1cnc2ncnc(N)c21 | 8.39% | – |
| CCCCOC(=O)C(C)CC (stereo not given) | 17.3% | – |
| O=C(O)CCn1c2c(c3ccccc31)C[C@H](NS(=O)(=O)c1ccc(F)cc1)CC2 | 5.24% | – |
| CCC(C)c1cc([N+](=O)[O-])cc([N+](=O)[O-])c1OC(=O)OC(C)C (stereo not given) | – | 61.1 µM (active) |
| O=C(Nc1ccc(Cl)cc1)Nc1ccc(Cl)c(C(F)(F)F)c1 | – | 13.3 µM (active) |
| C=C1C(C)(C)[C@@]2(Cl)C(Cl)[C@]1(Cl)C(Cl)(Cl)C2(Cl)Cl (stereo not given in full) | -7.57% | – |
| Clc1ccc(C(Cn2ccnc2)OCc2c(Cl)cccc2Cl)c(Cl)c1 (stereo not given) | -19.6% [at 39.1 µM] | – |
| [O]=[Zr] | -16.5% | – |
| CC(CN(C)C)CN1c2ccccc2CCc2ccccc21 (stereo not given) | 6.73% [at 39.1 µM] | – |
| c1ccc(Nc2cccc3ccccc23)cc1 | – | inactive |
| Clc1ccc(C(c2ccccc2Cl)C(Cl)Cl)cc1 (stereo not given) | 10.4% | – |
